Source: PubChem BioAssay
A selection: hits, their analogues and other compounds. The true share with any hit is near 5.4%.
CtBP-E1A blk: blocks the CtBP interaction with E1A. AID 651724. 0.49% of 340,000 active. activity change, % (concentration not given with the values). AlphaScreen GST-E1A/His-CtBP binding, 1536-well; hits give low values; in the data active = activity change below about -65%; inconclusive = mostly about -30% to -63%; also: % is scaled to controls: 0 for no effect and ±100 for the full control effect
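Steps: dispense buffer (Tris pH 8.0, NaCl 300 mM, TCEP 1 mM, BSA, Tween 20); add 5X protein mix (GST-E1A, His-CtBP, 125 nM each); pin 23 nL compound; 2 h at 37 °C, dark; add 5X beads (50 ug/mL); 1 h; read.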
RORg inh: blocks mouse ROR gamma transcriptional activity; P51450; Drosophila S2 Gal4-RORgamma UAS-luciferase reporter, 20 h; Potency, µM (doses to about 53.6 µM), for the others: top-dose activity change, negative = inhibition, most hits filed as inhibitors; 5.4% of 310,000 active; AID 2551; also: potency is read from the fitted curve at half-maximal effect; % is scaled to controls: 0 for no effect and ±100 for the full control effect; nearly all actives have a fitted effect of over 60% in size
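Luciferase reporter read in Schneider cells carrying Gal4-RORγ (mouse) and UAS-Photinus luciferase; cells given compound 1 h before 700 uM copper sulfate induction, then incubated 20 h at ambient temperature.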
Gal4-VP16 FLuc: Gal4-VP16 reporter inhibition counter-screen; Drosophila S2 Gal4-VP16 UAS-luciferase, luminescence, 20 h; Potency, µM (titrated, usually from 53.6 µM), inactives show at the highest dose activity, negative = inhibition, actives largely listed as inhibitors; 3.5% of 310,000 active; AID 2546;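 also: Gal4-VP16 expression switched on by copper sulfate through the metallothionein promoter; potency is read from the fitted curve at half-maximal effect; % is scaled to controls: 0 for no effect and ±100 for the full control effect; nearly all actives have a fitted effect of over 50% in size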
p53 reactivator: restores transcriptional activity of mutant p53. H1299 p53-A138V BP100-luciferase reporter, luminescence, 24 h. Potency, µM (series often up to 92.2 µM), for inactives: at the highest dose activity change, positive = activation, usual class: activators. 0.063% of 320,000 active. AID 504706; also: potency is read from the fitted curve at half-maximal effect; % of control where 0% means no effect; nearly all actives have a fitted effect of over 45% in size
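p53-null H1299 cells stably carrying temperature-sensitive p53-A138V and a BP100-luciferase reporter were pinned with compounds (4-point, 1:5 series) and held 24 hrs at 37 deg C. Luminescence was read 10 min after detection reagent.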
Six1-Eya2 blk: Six1/Eya2 interaction inhibition | AlphaScreen GST-Six1/His-Eya2 binding, biochemical; hits give low values | Q15475+O00167 | activity change, % (concentration not given with the values) | 0.56% of 360,000 active | AID 651725; in the data active = activity change below about -65%; inconclusive = mostly about -30% to -63%; also: % is scaled to controls: 0 for no effect and ±100 for the full control effect
Target sequence (O00167 whole entry, looked up): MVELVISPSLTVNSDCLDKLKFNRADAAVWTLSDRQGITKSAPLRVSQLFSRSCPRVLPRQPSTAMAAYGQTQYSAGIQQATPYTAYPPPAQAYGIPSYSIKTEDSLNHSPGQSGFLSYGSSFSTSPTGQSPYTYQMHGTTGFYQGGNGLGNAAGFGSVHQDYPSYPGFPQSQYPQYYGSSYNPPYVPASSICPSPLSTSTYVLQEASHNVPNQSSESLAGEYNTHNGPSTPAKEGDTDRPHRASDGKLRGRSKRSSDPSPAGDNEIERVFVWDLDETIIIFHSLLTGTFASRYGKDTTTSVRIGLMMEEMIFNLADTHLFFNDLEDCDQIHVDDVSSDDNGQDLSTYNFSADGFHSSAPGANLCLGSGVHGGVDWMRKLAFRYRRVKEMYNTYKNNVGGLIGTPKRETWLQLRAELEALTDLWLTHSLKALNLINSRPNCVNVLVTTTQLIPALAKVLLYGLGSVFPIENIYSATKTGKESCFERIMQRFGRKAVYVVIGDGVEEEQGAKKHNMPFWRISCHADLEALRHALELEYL
Target sequence (Q15475 whole entry, looked up): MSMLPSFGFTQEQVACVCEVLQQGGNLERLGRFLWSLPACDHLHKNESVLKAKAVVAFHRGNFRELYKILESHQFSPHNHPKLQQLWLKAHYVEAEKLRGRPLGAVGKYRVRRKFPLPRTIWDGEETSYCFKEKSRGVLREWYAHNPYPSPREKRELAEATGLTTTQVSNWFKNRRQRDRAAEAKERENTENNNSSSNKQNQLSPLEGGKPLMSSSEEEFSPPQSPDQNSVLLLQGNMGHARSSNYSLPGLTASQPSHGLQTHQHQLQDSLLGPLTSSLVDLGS
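AlphaScreen luminescence read after one hour at 37 °C in darkness. Pin-transferred compounds met GST-Six1 and His-Eya2 protein (5X stock 250 nM/500 nM) plus glutathione donor and Ni-chelate acceptor beads (5X, 50 ug/mL).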
Numbers without * were called inactive. Unless noted, calls follow the shape of the dose curve; as a rule, active = well fitted curve in the direction sought with a large enough effect; inconclusive = small, poorly fitted or top-dose-only effect, or another doubt; inactive = no such curve, though single readings can be large; an effect the other way counts as inactive or inconclusive.

Results for COc1cnc(-c2ccccn2)nc1Sc1ccccc1Cl ?
CtBP-E1A blk: inconclusive; RORg inh: 2.51µM*; Gal4-VP16 FLuc: 10µM*; p53 reactivator: 2.1%; Six1-Eya2 blk: inconclusive

What do the screens show for `CC(Nc1ccc(Cl)cc1)c1cc(Cl)ccc1O` (stereo unspecified)?
CtBP-E1A blk: -3.3; RORg inh: inconclusive; Gal4-VP16 FLuc: 12.6µM*; p53 reactivator: -1.0%; Six1-Eya2 blk: -4.5

Results for O=C(NC(=S)Nc1cccc(NC(=S)NC(=O)c2ccco2)n1)c1ccco1 ?
CtBP-E1A blk: 16.0; RORg inh: 0.0891µM*; Gal4-VP16 FLuc: 0.794µM*; p53 reactivator: -0.7%; Six1-Eya2 blk: inconclusive

What do the screens show for `C=CCSc1cc(C)nc2c(-c3ccccc3)cnn12`?
RORg inh: 10µM*; Gal4-VP16 FLuc: inconclusive; p53 reactivator: inconclusive; Six1-Eya2 blk: 6.0

How did COc1cccc(C=Nc2ccccc2C(=O)Nc2ccccc2)c1O do in these assays?
CtBP-E1A blk: 3.7; RORg inh: 17.5%; Gal4-VP16 FLuc: -2.7%; p53 reactivator: inconclusive; Six1-Eya2 blk: 5.7

How did CN(C)c1nc(NCc2ccccc2)nc(N/N=C/c2ccccc2F)n1 do in these assays?
RORg inh: 2.82µM*; Gal4-VP16 FLuc: 6.31µM*; p53 reactivator: -0.9%

Results for O=C(NNS(=O)(=O)c1ccc(C(F)(F)F)cc1)c1cnn(-c2ccccc2)c1C(F)(F)F ?
RORg inh: 5.6%; Gal4-VP16 FLuc: -6.1%; p53 reactivator: -1.4%; Six1-Eya2 blk: 7.2

How did Cc1cc(C)nc(NC(=S)NC(=O)c2ccccc2F)n1 do in these assays?
CtBP-E1A blk: -0.5; Six1-Eya2 blk: -0.6

What do the screens show for `CCc1cc(=O)oc2cc3occ(-c4ccc(OC)c(F)c4)c3cc12`?
CtBP-E1A blk: 6.6; RORg inh: inconclusive; Gal4-VP16 FLuc: 12.6µM*; p53 reactivator: -19.1%; Six1-Eya2 blk: -0.6

Results for CC(=O)Nc1cc2nn(-c3ccccc3)nc2cc1Cl ?
CtBP-E1A blk: 6.4; RORg inh: inconclusive; Gal4-VP16 FLuc: -0.6%; p53 reactivator: inconclusive; Six1-Eya2 blk: 4.0

Results for COc1ccc(F)cc1C(=O)C1CCCN(C(=O)c2ccc(C(C)=O)s2)C1 (stereo unspecified) ?
CtBP-E1A blk: 1.7; RORg inh: 14.2%; Gal4-VP16 FLuc: -2.9%; p53 reactivator: 3.6%; Six1-Eya2 blk: 4.9

How did CCCCc1ccc(/C(C)=N/Nc2cc(N3CCOCC3)nc(C)n2)cc1 do in these assays?
RORg inh: 12.6µM*; Gal4-VP16 FLuc: inconclusive; Six1-Eya2 blk: -4.2

How did CCOc1ccc(C(=O)NCc2ccco2)cc1Cl do in these assays?
CtBP-E1A blk: 3.0; RORg inh: 15.2%; Gal4-VP16 FLuc: 6.0%; p53 reactivator: -48.3%; Six1-Eya2 blk: -6.3

How did COC(=O)c1ccc(CN2C(=O)C3CCCCC3C2=O)o1 (stereo unspecified) do in these assays?
CtBP-E1A blk: 10.0; RORg inh: 2.82µM*; Gal4-VP16 FLuc: 4.47µM*; p53 reactivator: 4.1%; Six1-Eya2 blk: -1.4

What do the screens show for `COc1ccccc1/C=N\Nc1ccccc1[N+](=O)[O-]`?
CtBP-E1A blk: 0.0; RORg inh: -0.6%; Gal4-VP16 FLuc: 0.7%; p53 reactivator: inconclusive; Six1-Eya2 blk: -19.0

What do the screens show for `CC(C)CCNC(=S)Nc1ccc(Br)cc1`?
CtBP-E1A blk: 2.8; RORg inh: 3.55µM*; Gal4-VP16 FLuc: 10µM*; p53 reactivator: 6.6%; Six1-Eya2 blk: 2.2

How did Cc1ccc(S(=O)(=O)NNC(=S)Nc2cccc(C)c2C)cc1 do in these assays?
CtBP-E1A blk: 0.8; RORg inh: 5.01µM*; Gal4-VP16 FLuc: inconclusive; p53 reactivator: -3.9%; Six1-Eya2 blk: 2.7

What do the screens show for `O=C(O)c1cc(-c2ccc3c(c2)OCO3)nc2ccc(Cl)cc12`?
CtBP-E1A blk: -3.5; RORg inh: -33.4%; Gal4-VP16 FLuc: inconclusive; p53 reactivator: inconclusive; Six1-Eya2 blk: 1.3

Results for O=C(NNC1=NC2(CCCC2)Cc2ccccc21)c1ccncc1 ?
CtBP-E1A blk: -0.5; RORg inh: 38.6%; Gal4-VP16 FLuc: -9.9%; p53 reactivator: -3.7%; Six1-Eya2 blk: -2.2

How did Cc1cccc(/C=N/NC(=O)c2ccc(Br)cc2)c1 do in these assays?
CtBP-E1A blk: 1.0; RORg inh: 17.8µM*; Gal4-VP16 FLuc: -20.1%; p53 reactivator: inconclusive; Six1-Eya2 blk: -1.6

Results for CC(C)Cc1nc2ccccc2n1CCc1ccccc1 ?
CtBP-E1A blk: 1.8; RORg inh: 8.91µM*; Gal4-VP16 FLuc: inconclusive; p53 reactivator: 3.5%; Six1-Eya2 blk: -0.1

Results for O=C1c2ccc3c4c(ccc(c24)C(=O)N1Cc1cccnc1)C(=O)N(Cc1cccnc1)C3=O ?
RORg inh: -16.3%; Gal4-VP16 FLuc: -1.5%; p53 reactivator: 7.1%

How did Cc1cc2ncn(CC(C)C)c2cc1C do in these assays?
CtBP-E1A blk: 1.8; RORg inh: 7.94µM*; Gal4-VP16 FLuc: inconclusive; p53 reactivator: -1.3%; Six1-Eya2 blk: 5.8

What do the screens show for `CSc1ccccc1NC(=O)Cn1nnc(-c2ccc(S(C)(=O)=O)cc2)n1`?
CtBP-E1A blk: -3.1; RORg inh: -5.3%; Gal4-VP16 FLuc: 3.7%; p53 reactivator: 2.7%; Six1-Eya2 blk: 2.5

What do the screens show for `O=C1[C@H]2[C@@H](c3ccccc3)N[C@]3(CCCN(CC4CCCCC4)C3=O)[C@H]2C(=O)N1Cc1ccccc1`?
CtBP-E1A blk: -9.2; Six1-Eya2 blk: 29.5

What do the screens show for `CCOC(=O)c1sc(NNC(=O)c2ccc(F)cc2)nc1C`?
CtBP-E1A blk: 0.0; RORg inh: 0.708µM*; Gal4-VP16 FLuc: 7.08µM*; p53 reactivator: 13.0%; Six1-Eya2 blk: 1.0

How did COC(=O)c1c(NC(=O)C2CC2)sc(C(=O)Nc2ccccc2)c1C do in these assays?
RORg inh: 34.7%; Gal4-VP16 FLuc: -5.5%; p53 reactivator: 0.1%; Six1-Eya2 blk: -7.3

Results for Cc1ccccc1NC(=O)/C(C#N)=C/c1ccc(-c2ccc(Cl)c(C(=O)O)c2)o1 ?
CtBP-E1A blk: -13.4; RORg inh: -32.9%; Gal4-VP16 FLuc: 17.8µM*; Six1-Eya2 blk: -15.1

Results for COc1ccccc1N=Nc1ccc(O)c2ncccc12 ?
RORg inh: 2.82µM*; Gal4-VP16 FLuc: 3.16µM*; p53 reactivator: -6.0%; Six1-Eya2 blk: -69.6*

How did Cc1ccc(NC(=O)COc2coc(CN3CCc4ccccc43)cc2=O)c(C)c1 do in these assays?
CtBP-E1A blk: -2.0; p53 reactivator: -2.6%; Six1-Eya2 blk: -10.7

Results for N#CC1=C(C2CC2)CC(c2ccccc2)C(C#N)=C1N (stereo unspecified) ?
CtBP-E1A blk: 8.2; RORg inh: -6.9%; Gal4-VP16 FLuc: 15.3%; p53 reactivator: -0.8%; Six1-Eya2 blk: -12.5

Results for Cc1cc2ncn(CC(O)COc3cccc(C(=O)O)c3)c2cc1C (stereo unspecified) ?
CtBP-E1A blk: -4.6; RORg inh: -19.0%; Gal4-VP16 FLuc: 19.8%; p53 reactivator: 11.0%; Six1-Eya2 blk: 3.0
